# Unmarked numbers belong to inactive results. Inconclusive results are not listed. A call without a number means that no potency is given here. Activity calls are given as the source filed them. Unless noted, the call rests on the fitted dose curve; in most records, active means well fitted curve in the direction sought with a large enough effect in the repeat runs; inconclusive means weak or mixed curves; inactive means no such curve, though single readings can be large; an effect the other way counts as inactive or inconclusive.
# How the values were obtained:
# [1] = A CellTox Green Cytotoxicity Assay to monitor cytotoxicity in HEK293 cells - 32 hour (AID 1224881); further: nearly all actives have a fitted effect of over 40% in size
# In short: (§1)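 Dead-cell fluorescence measured kinetically: asymmetric cyanine dye, HEK293, 600 cells/well, 5 h settle, 23 nL cpd/DMSO, 37 C, reads 0–40 h every 8 h.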
# [2] = A CellTox Green Cytotoxicity Assay to monitor cytotoxicity in HepG2 cells - 0 hour (AID 1224882); further: nearly all actives have a fitted effect of over 35% in size
# In short: (§2)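 First, HepG2 cells (600/well) mixed with reagent were plated; second, after 5 h at 37 C they received compounds via pintool; third, fluorescence was measured at 0 h through 40 h at 8 h intervals.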
# [3] = A CellTox Green Cytotoxicity Assay to monitor cytotoxicity in HepG2 cells - 32 hour (AID 1224883); further: nearly all actives have a fitted effect of over 50% in size
# In short: as §2
# [4] = A CellTox Green Cytotoxicity Assay to monitor cytotoxicity in HEK293 cells - 8 hour (AID 1224884); further: nearly all actives have a fitted effect of over 35% in size
# In short: as §1
# [5] = qHTS RealTime-Glo MT Cell Viability Assay in HepG2 cells - 16 hour (AID 1224885); further: nearly all actives have a fitted effect of over 50% in size
# In short: (§3)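 Cell number in HepG2 cultures estimated from NanoLuc luminescence generated by metabolic reduction of a prosubstrate by living cells. The homogeneous, nonlytic format allowed repeated reads at 0, 8, 16, 24, 32 and 40 h of compound exposure.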
# [6] = qHTS RealTime-Glo MT Cell Viability Assay in HEK293 cells - 24 hour (AID 1224886); further: top concentration of the series differs between compounds; nearly all actives have a fitted effect of over 50% in size
# In short: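 Homogeneous bioluminescent viability format in HEK293 cells (600 cells/well). Following 5 h at 37 C/5% CO2, 23 nL compound was pintooled; the signal was measured repeatedly during 40 h incubation.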
# [7] = qHTS RealTime-Glo MT Cell Viability Assay in HEK293 cells - 8 hour (AID 1224887); further: top concentration of the series differs between compounds; nearly all actives have a fitted effect of over 50% in size
# In short: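 600 HEK293 cells per well, dispensed already mixed with RealTime-Glo MT reagents. Compound dosing came 5 h later. The same wells were read for luminescence at 0, 8, 16, 24, 32 and 40 h of exposure at 37 C.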
# [8] = A CellTox Green Cytotoxicity Assay to monitor cytotoxicity in HEK293 cells - 16 hour (AID 1224888); further: nearly all actives have a fitted effect of over 35% in size
# In short: as §1
# [9] = qHTS RealTime-Glo MT Cell Viability Assay in HepG2 cells - 0 hour (AID 1224889); further: nearly all actives have a fitted effect of over 50% in size; further: potency means the concentration at half of the fitted maximal effect
# In short: as §3
# [10] = A CellTox Green Cytotoxicity Assay to monitor cytotoxicity in HepG2 cells - 8 hour (AID 1224890); further: nearly all actives have a fitted effect of over 45% in size
# In short: as §2
# [11] = qHTS assay to identify small molecule antagonists of the estrogen receptor alpha (ER-alpha) signaling pathway using the BG1 cell line in the presence of 0.1 nM 17-beta-estradiol - cell viability counter screen (AID 1259241); further: nearly all actives have a fitted effect of over 40% in size; further: potency means the concentration at half of the fitted maximal effect
# In short: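 Cytotoxicity counter-screen: live-cell protease activity measured by fluorescence (30 min reagent step) in the same wells. Cells were VM7Luc4E2 with endogenous ER-alpha and ERE-driven luciferase, treated 22 hr at 37C alongside 0.1 nM 17beta-estradiol final.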
# [12] = qHTS assay to identify small molecule antagonists of the androgen receptor (AR) signaling pathway using the MDA cell line in the presence of 0.5 nM R1881 - cell viability counter screen (AID 1259242); further: nearly all actives have a fitted effect of over 45% in size
# In short: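 qHTS format. MDA-kb2 (MMTV-luc, AR/GR responsive) + cpd + 0.5 nM R1881 final, 16 hr 37C/0% CO2 → CellTiter-Fluor 30 min → fluorescence intensity.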
# [13] = qHTS assay to identify small molecule HDAC inhibitors (AID 1259364);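 further: wild-type HCT-116 cells with endogenous class I/II HDAC activity; top concentration of the series differs between compounds; nearly all actives have a fitted effect of over 45% in size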
# In short: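 Quantitative high-throughput format: overnight-seeded HCT-116 cells got compounds for 2 hr at 37C; HDAC-Glo I/II reagent added, 30 min RT, luminescence measured.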
# [14] = qHTS assay to identify small molecule HDAC inhibitors - cell viability counter screen (AID 1259365)
# In short: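 CellTiter-Glo luminescence (30 min, room temperature) reported viability after a 2 h compound exposure at 37 C. Cells: wild-type HCT-116, 1,500 per well, seeded the night before.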
# [15] = qHTS assay to identify small molecule agonists of the sonic hedgehog signaling (Shh) pathway - cell viability counter screen (AID 1259366); further: nearly all actives have a fitted effect of over 50% in size; further: potency means the concentration at half of the fitted maximal effect
# In short: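 Cytotoxicity counter screen: CellTiter-Fluor reagent added after 23 h compound exposure, then 1 h at 37C and fluorescence read. Cells were 3T3 Gli1-Luc, seeded 2,000 per well and dosed 4 h post-plating.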
# [16] = qHTS assay to identify small molecule antagonists of the sonic hedgehog signaling (Shh) pathway - cell viability counter screen (AID 1259367); further: nearly all actives have a fitted effect of over 55% in size; further: potency means the concentration at half of the fitted maximal effect
# In short: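 CellTiter-Fluor signal in conditioned medium-stimulated 3T3 Gli1-Luc cells, 23 hr compound exposure, 37C.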
# [17] = qHTS assay to identify small molecule agonists of the sonic hedgehog signaling (Shh) pathway (AID 1259368; calls by dose curve;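 further: NIH/3T3-derived 3T3Gli1-Luc cells carrying a stable Gli1-driven firefly luciferase reporter; series mostly up to about 92 µM; nearly all actives have a fitted effect of over 15% in size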)
# In short: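 Quantitative high-throughput format using a Gli1-driven firefly luciferase reporter line derived from NIH/3T3 cells. After a 24 hr compound treatment at 37 C and 5% CO2, luminescence reported Gli1 response element activity.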
# [18] = target: Estrogen receptor (Homo sapiens) (UniProt P03372); assay: qHTS assay to identify small molecule antagonists of the estrogen receptor alpha (ER-alpha) signaling pathway using the BG1 cell line in the presence of 0.1 nM 17-beta-estradiol (AID 1259244); further: nearly all actives have a fitted effect of over 50% in size
# In short: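 Reporter is a stably transfected luciferase under four estrogen responsive elements in VM7Luc4E2 cells expressing native full-length ER-alpha; inhibition of 0.1 nM (final) 17beta-estradiol-driven signal over 22 h is read by luminescence.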
# [19] = qHTS assay to identify small molecule phospholipidosis (PLD) inducers (AID 1259344; active means well fitted curve in the direction sought with a large enough effect; an effect the other way counts as inactive or inconclusive; further: potency means the concentration at half of the fitted maximal effect)
# In short: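 Accumulated phospholipid, stained red by LipidTOX during 24 h compound treatment of HepG2 cells at 37 C, is quantified from images as pit number and intensity, normalised per cell using Hoechst-stained nuclei.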
# [20] = target: Androgen receptor (Homo sapiens) (UniProt P10275); assay: qHTS assay to identify small molecule antagonists of the androgen receptor (AR) signaling pathway using the MDA cell line in the presence of 0.5 nM R1881 (AID 1259243); further: nearly all actives have a fitted effect of over 50% in size
# In short: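 Antagonist mode quantitative HTS in MDA-kb2 MMTV-luciferase cells, agonist R1881 at 0.5 nM final, 16 hr exposure at 37C and 0% CO2, luminescent detection.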
# Estrogen receptor (Homo sapiens), sequence (P03372 whole entry, looked up): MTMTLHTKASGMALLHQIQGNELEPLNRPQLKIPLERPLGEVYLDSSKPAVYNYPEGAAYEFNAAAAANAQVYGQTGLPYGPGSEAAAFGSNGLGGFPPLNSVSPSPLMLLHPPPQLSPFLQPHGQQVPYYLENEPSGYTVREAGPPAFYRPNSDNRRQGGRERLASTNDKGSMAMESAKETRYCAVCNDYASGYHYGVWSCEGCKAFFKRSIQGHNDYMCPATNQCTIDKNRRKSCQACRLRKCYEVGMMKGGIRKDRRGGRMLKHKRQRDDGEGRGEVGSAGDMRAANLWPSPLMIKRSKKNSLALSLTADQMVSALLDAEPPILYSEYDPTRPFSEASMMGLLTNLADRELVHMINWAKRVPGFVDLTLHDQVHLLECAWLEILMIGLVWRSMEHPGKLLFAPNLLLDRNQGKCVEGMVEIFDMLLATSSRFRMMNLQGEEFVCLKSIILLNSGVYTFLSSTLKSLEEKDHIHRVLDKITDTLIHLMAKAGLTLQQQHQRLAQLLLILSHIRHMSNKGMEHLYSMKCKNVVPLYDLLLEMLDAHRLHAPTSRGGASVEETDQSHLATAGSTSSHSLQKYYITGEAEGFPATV
# Androgen receptor (Homo sapiens), sequence (P10275 whole entry, looked up): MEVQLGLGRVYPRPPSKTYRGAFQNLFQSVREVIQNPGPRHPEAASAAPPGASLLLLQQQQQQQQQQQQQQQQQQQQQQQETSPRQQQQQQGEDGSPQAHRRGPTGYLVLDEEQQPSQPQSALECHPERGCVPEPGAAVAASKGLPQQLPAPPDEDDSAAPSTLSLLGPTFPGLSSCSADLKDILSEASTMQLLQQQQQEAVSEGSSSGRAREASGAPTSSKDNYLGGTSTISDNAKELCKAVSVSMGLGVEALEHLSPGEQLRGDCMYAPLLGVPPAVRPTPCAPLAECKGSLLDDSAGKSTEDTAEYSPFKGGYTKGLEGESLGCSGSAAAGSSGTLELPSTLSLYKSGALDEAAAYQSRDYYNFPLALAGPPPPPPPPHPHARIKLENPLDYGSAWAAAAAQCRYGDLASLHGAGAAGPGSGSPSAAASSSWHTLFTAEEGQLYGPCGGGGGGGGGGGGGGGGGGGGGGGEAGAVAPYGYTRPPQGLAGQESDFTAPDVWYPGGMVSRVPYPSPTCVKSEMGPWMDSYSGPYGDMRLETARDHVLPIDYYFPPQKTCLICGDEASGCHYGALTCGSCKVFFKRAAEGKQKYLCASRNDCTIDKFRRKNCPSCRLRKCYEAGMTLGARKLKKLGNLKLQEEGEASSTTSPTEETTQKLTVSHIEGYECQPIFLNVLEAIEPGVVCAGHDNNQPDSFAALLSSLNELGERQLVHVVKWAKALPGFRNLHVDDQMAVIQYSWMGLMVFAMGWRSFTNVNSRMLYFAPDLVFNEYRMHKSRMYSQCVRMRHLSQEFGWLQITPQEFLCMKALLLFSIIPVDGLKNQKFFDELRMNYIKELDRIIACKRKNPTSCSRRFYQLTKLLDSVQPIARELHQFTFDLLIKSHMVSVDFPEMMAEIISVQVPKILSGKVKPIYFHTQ
structure (smiles),measurement,setting,value
Cc1ccc(C(C)OC(=O)C2(C)CCC(C(=O)O)C2(C)C)cc1 (centres undefined),Potency,[1],inactive
same,Potency,[2],inactive
same,Potency,[3],inactive
same,Potency,[4],inactive
same,Potency,[5],inactive
same,Potency,[6],inactive
same,Potency,[7],inactive
same,Potency,[8],inactive
same,Potency,[9],inactive
same,Potency,[10],inactive
same,Potency,[11],inactive
same,Potency,[12],inactive
same,Potency,[13],inactive
same,Potency,[14],inactive
same,Potency,[15],inactive
same,Potency,[16],inactive
same,outcome,[17],inactive
CCCCC1=NC2(CCCC2)C(=O)N1Cc1ccc(-c2ccccc2-c2nn[nH]n2)cc1,Potency,[1],inactive
same,Potency,[2],inactive
same,Potency,[3],inactive
same,Potency,[4],inactive
same,Potency,[5],inactive
same,Potency,[6],inactive
same,Potency,[7],inactive
same,Potency,[8],inactive
same,Potency,[9],inactive
same,Potency,[10],inactive
same,Potency,[12],inactive
same,Potency,[18],inactive
same,Potency,[19],inactive
same,Potency,[13],inactive
same,Potency,[14],inactive
same,Potency,[16],6.68 µM (active)
same,outcome,[17],inactive
C=CCOc1ccccc1OCC(O)CNC(C)C (centres undefined),Potency,[1],inactive
same,Potency,[2],inactive
same,Potency,[3],inactive
same,Potency,[4],inactive
same,Potency,[5],inactive
same,Potency,[6],inactive
same,Potency,[7],inactive
same,Potency,[8],inactive
same,Potency,[9],inactive
same,Potency,[10],inactive
same,Potency,[11],inactive
same,Potency,[12],inactive
same,Potency,[18],inactive
same,Potency,[19],inactive
same,Potency,[13],inactive
same,Potency,[14],inactive
same,Potency,[15],inactive
same,Potency,[16],inactive
same,outcome,[17],inactive
CC(=O)[O][Al],Potency,[1],inactive
same,Potency,[2],inactive
same,Potency,[3],inactive
same,Potency,[4],inactive
same,Potency,[5],inactive
same,Potency,[6],inactive
same,Potency,[7],inactive
same,Potency,[8],inactive
same,Potency,[9],inactive
same,Potency,[10],inactive
same,Potency,[11],inactive
same,Potency,[12],inactive
same,Potency,[13],inactive
same,Potency,[14],inactive
same,Potency,[15],inactive
same,Potency,[16],inactive
same,outcome,[17],inactive
C#Cc1cccc(Nc2ncnc3cc(OCCOC)c(OCCOC)cc23)c1,Potency,[1],inactive
same,Potency,[2],inactive
same,Potency,[3],inactive
same,Potency,[4],inactive
same,Potency,[5],inactive
same,Potency,[6],inactive
same,Potency,[7],inactive
same,Potency,[8],inactive
same,Potency,[9],inactive
same,Potency,[10],inactive
same,Potency,[11],inactive
same,Potency,[12],inactive
same,Potency,[18],inactive
same,Potency,[19],10 µM (active)
same,Potency,[13],inactive
same,Potency,[14],inactive
same,outcome,[17],inactive
CN1CCN(C(c2ccccc2)c2ccccc2)CC1,Potency,[1],inactive
same,Potency,[2],inactive
same,Potency,[3],inactive
same,Potency,[4],inactive
same,Potency,[5],inactive
same,Potency,[6],inactive
same,Potency,[7],inactive
same,Potency,[8],inactive
same,Potency,[9],inactive
same,Potency,[10],inactive
same,Potency,[12],inactive
same,Potency,[20],inactive
same,Potency,[18],inactive
same,Potency,[19],inactive
same,Potency,[13],inactive
same,Potency,[14],inactive
same,outcome,[17],inactive
CC(=O)OC[C@H]1O[C@@H](n2ncc(=O)[nH]c2=O)[C@H](OC(C)=O)[C@@H]1OC(C)=O,Potency,[1],inactive
same,Potency,[2],inactive
same,Potency,[3],inactive
same,Potency,[4],inactive
same,Potency,[5],inactive
same,Potency,[6],inactive
same,Potency,[7],inactive
same,Potency,[8],inactive
same,Potency,[9],inactive
same,Potency,[10],inactive
same,Potency,[11],inactive
same,Potency,[12],inactive
same,Potency,[20],inactive
same,Potency,[18],inactive
same,Potency,[19],inactive
same,Potency,[13],inactive
same,Potency,[15],inactive
same,Potency,[16],inactive
same,outcome,[17],inactive
O=[N+]([O-])c1ccc(NCCO)c(OCCO)c1,Potency,[1],inactive
same,Potency,[2],inactive
same,Potency,[3],inactive
same,Potency,[4],inactive
same,Potency,[5],inactive
same,Potency,[6],inactive
same,Potency,[7],inactive
same,Potency,[8],inactive
same,Potency,[9],inactive
same,Potency,[10],inactive
same,Potency,[11],54.5 µM (active)
same,Potency,[20],inactive
same,Potency,[13],inactive
same,Potency,[14],inactive
same,Potency,[15],24.4 µM (active)
same,Potency,[16],30.7 µM (active)
same,outcome,[17],inactive
C=C(C)C(=O)OCC,Potency,[1],inactive
same,Potency,[2],inactive
same,Potency,[3],inactive
same,Potency,[4],inactive
same,Potency,[5],inactive
same,Potency,[6],inactive
same,Potency,[7],inactive
same,Potency,[8],inactive
same,Potency,[9],inactive
same,Potency,[10],inactive
same,Potency,[12],inactive
same,Potency,[18],inactive
same,Potency,[13],inactive
same,Potency,[14],inactive
same,Potency,[16],inactive
same,outcome,[17],inactive
CC1=CCCC(C)(C)C12CCC(C)O2 (centres undefined),Potency,[1],inactive
same,Potency,[2],inactive
same,Potency,[3],inactive
same,Potency,[4],inactive
same,Potency,[5],inactive
same,Potency,[6],inactive
same,Potency,[7],inactive
same,Potency,[8],inactive
same,Potency,[9],inactive
same,Potency,[10],inactive
same,Potency,[11],inactive
same,Potency,[12],inactive
same,Potency,[13],inactive
same,Potency,[15],inactive
same,Potency,[16],inactive
same,outcome,[17],inactive
CC(C)OC(=O)C(C)N(C(=O)c1ccccc1)c1ccc(F)c(Cl)c1 (centres undefined),Potency,[1],inactive
same,Potency,[2],inactive
same,Potency,[3],inactive
same,Potency,[4],inactive
same,Potency,[5],inactive
same,Potency,[6],inactive
same,Potency,[7],inactive
same,Potency,[8],inactive
same,Potency,[9],inactive
same,Potency,[10],inactive
same,Potency,[12],inactive
same,Potency,[13],inactive
same,Potency,[14],inactive
same,Potency,[15],inactive
same,Potency,[16],inactive
same,outcome,[17],inactive
CC(CC=O)c1ccccc1 (centres undefined),Potency,[1],inactive
same,Potency,[2],inactive
same,Potency,[3],inactive
same,Potency,[4],inactive
same,Potency,[5],inactive
same,Potency,[6],inactive
same,Potency,[7],inactive
same,Potency,[8],inactive
same,Potency,[9],inactive
same,Potency,[10],inactive
same,Potency,[11],inactive
same,Potency,[12],inactive
same,Potency,[18],inactive
same,Potency,[14],inactive
same,Potency,[15],inactive
same,Potency,[16],inactive
same,outcome,[17],inactive
O=C(O)C(S)C(S)C(=O)O (centres undefined),Potency,[1],inactive
same,Potency,[2],inactive
same,Potency,[3],inactive
same,Potency,[4],inactive
same,Potency,[5],inactive
same,Potency,[6],inactive
same,Potency,[7],inactive
same,Potency,[8],inactive
same,Potency,[9],inactive
same,Potency,[10],inactive
same,Potency,[11],inactive
same,Potency,[12],inactive
same,Potency,[19],inactive
same,Potency,[13],inactive
same,Potency,[14],inactive
same,Potency,[15],inactive
same,Potency,[16],inactive
same,outcome,[17],inactive
CCCCC(=O)OCC(=O)[C@H]1[C@H](C)C[C@H]2[C@@H]3C[C@H](F)C4=CC(=O)C=C[C@]4(C)[C@@]3(F)[C@@H](O)C[C@@]21C,Potency,[1],inactive
same,Potency,[2],inactive
same,Potency,[3],inactive
same,Potency,[4],inactive
same,Potency,[5],inactive
same,Potency,[6],inactive
same,Potency,[7],inactive
same,Potency,[8],inactive
same,Potency,[9],952 nM (active)
same,Potency,[10],inactive
same,Potency,[11],inactive
same,Potency,[12],inactive
same,Potency,[18],inactive
same,PLD induction,[19],-1.62% [at 7.66 µM]
same,Potency,[13],inactive
same,Potency,[14],inactive
same,Potency,[15],inactive
same,Potency,[16],inactive
same,outcome,[17],inactive
COCCCN1CCC(NC(=O)c2cc(Cl)c(N)c3c2OCC3)CC1,Potency,[1],inactive
same,Potency,[2],inactive
same,Potency,[3],inactive
same,Potency,[4],inactive
same,Potency,[5],inactive
same,Potency,[6],inactive
same,Potency,[7],inactive
same,Potency,[8],inactive
same,Potency,[9],inactive
same,Potency,[10],inactive
same,Potency,[11],inactive
same,Potency,[12],inactive
same,Potency,[13],inactive
same,Potency,[14],inactive
same,Potency,[15],inactive
same,Potency,[16],inactive
same,outcome,[17],inactive
